# Where “and” joins values, the source holds several entries; their conditions need not be identical. Equal values may be shown once. In all, about 16,000 compounds went through this assay and about 2,600 (16%) were called active. Roughly 20% stayed inconclusive and do not appear here. Calls follow the shape of the dose curve; as a rule, active = well fitted curve in the direction sought with a large enough effect; inconclusive = small, poorly fitted or top-dose-only effect, or effect the other way; inactive = no such curve, though single readings can be large or run the other way. These entries were drawn from the full list.
# Molecular target: Cytochrome P450 2D6 (Homo sapiens) (UniProt P10635)
# Sequence (P10635 whole entry, looked up): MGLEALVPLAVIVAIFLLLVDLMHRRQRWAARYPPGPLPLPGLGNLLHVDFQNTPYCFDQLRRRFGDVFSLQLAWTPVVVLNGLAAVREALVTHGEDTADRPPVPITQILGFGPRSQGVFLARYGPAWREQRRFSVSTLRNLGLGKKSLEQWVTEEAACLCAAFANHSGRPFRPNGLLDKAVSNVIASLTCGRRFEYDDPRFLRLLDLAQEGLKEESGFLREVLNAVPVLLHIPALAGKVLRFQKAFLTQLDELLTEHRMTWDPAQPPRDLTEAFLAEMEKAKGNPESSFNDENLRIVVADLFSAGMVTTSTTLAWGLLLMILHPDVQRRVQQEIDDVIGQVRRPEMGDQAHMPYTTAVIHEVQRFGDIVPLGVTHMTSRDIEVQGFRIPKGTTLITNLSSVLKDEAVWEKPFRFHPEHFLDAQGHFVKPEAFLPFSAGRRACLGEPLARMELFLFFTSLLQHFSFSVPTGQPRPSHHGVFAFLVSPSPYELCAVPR
# Test: Cytochrome panel assay with activity outcomes
# Conditions: recombinant CYP, pro-luciferin dealkylation, luminescence, p450-cyp2d6; series mostly up to 57.1 µM; activity, negative = inhibition: at the top concentration
# % is scaled to controls: 0 for no effect and ±100 for the full control effect.
Compound,"activity, negative = inhibition",AC50
CCC(=O)Nc1cccc(NC(=O)CSc2nnnn2Cc2ccccc2)c1,-19.3% (inactive),
COc1ccc(CN(CCN(C)C)c2ccccn2)cc1,,501 nM (active) and 126 nM (active) and 100 nM (active)
CC(=O)OC[C@H]1O[C@@H](O/N=C(\C)CCN2CCCCc3nc(C)c(C)cc32)[C@H](OC(C)=O)[C@@H](OC(C)=O)[C@H]1OC(C)=O,,3.98 µM (active)
O=c1nc2ccccc2c2n1CC(CN1CCN(c3cccc(Cl)c3)CC1)N2 (stereo unspecified),-35.5% (inactive),
O=C(NC(=S)Nc1ccc(C(=O)N2CCOCC2)cc1)c1ccc([N+](=O)[O-])cc1,17.4% (inactive),
O=C(O)Cc1sc(-c2ccc(Cl)cc2)nc1-c1ccccc1,16% (inactive),
O=C(NNC(=S)Nc1ccccc1)C1CC1,12.2% (inactive),
CCOC(=O)CC(Nc1nc(N2CCOCC2)nc(N2CCOCC2)n1)c1ccccc1Cl (stereo unspecified),-28.5% (inactive),
Cc1ccccc1-c1nccc(NCc2cccs2)n1,,2.51 µM (active)
O=[n+]1c2c(n([O-])c3cc(F)c(F)cc31)CCCC2,3.89% (inactive),
C=CCn1c(P(=O)(O)c2ccccc2)nc2ccccc21,-7.57% (inactive),
CS(=O)(=O)N1CCC2(CCN(C(=O)Nc3cccc(F)c3)CC2)CC1,-11.1% (inactive),
CC(=O)NN1C(=O)c2ccc(Oc3ccc([N+](=O)[O-])cc3)cc2C1=O,-5.87% (inactive),
CCc1ccccc1NC(=O)c1nnn(CC(=O)Nc2ccccc2C)c1N,-18.4% (inactive),
O=C(O)Cc1ccc2ocnc2c1,19.2% (inactive),
CCOC(=O)C1(C(=O)O)NC(=O)CC1c1ccccc1 (stereo unspecified),-5.68% (inactive),
CNC(=O)c1sc(-c2cccnc2)nc1C,1.87% (inactive),
NC(=O)Nc1n[nH]c(-c2ccccc2)n1,9.86% [at 11.4 µM] (inactive),
c1ccc2c(N3CCNCC3)nc(-c3ccc4c(c3)OCO4)nc2c1,,3.16 µM (active)
O=C1c2cccnc2C(=O)N1Cc1ccc(F)cc1,-2.33% (inactive),
COc1ccc(-n2c(=O)c(-c3ccc(F)cc3)nc3cnc(N4CCOCC4)nc32)cc1,-6.08% (inactive),
O=C(OCn1ncc(Cl)c(Cl)c1=O)c1cccc(C(F)(F)F)c1,-11.7% (inactive),

Compound,"activity, negative = inhibition",AC50
NC(N)=NC(N)=Nc1ccc(S(=O)(=O)O)cc1,3.23% [at 11.4 µM] (inactive),
Nc1ccc(S(=O)(=O)NCc2nccs2)cc1,-11% [at 11.4 µM] (inactive),
O=C(O)c1ccc(NCc2nc3cc4ccccc4cc3[nH]2)cc1,3.49% [at 11.4 µM] (inactive),
CN(C)CCn1c(CO)nc2c1c(=O)n(C)c(=O)n2C,-1.53% [at 11.4 µM] (inactive),
O=c1c(-c2ccc(F)cc2)nc2cnc(N3CCNCC3)nc2n1-c1ccccc1,-8.75% (inactive),
CCSc1nc2c(c(=O)[nH]1)C(c1ccncc1)C(C(=O)OC(C)C)=C(C)N2 (stereo unspecified),-20.1% (inactive),
O=S(=O)(O)c1ccc(-c2nnc(-c3ccccn3)nc2-c2ccc(S(=O)(=O)O)o2)o1,16.6% [at 11.4 µM] (inactive),
O=C(c1csnn1)N1CCC[C@@]2(CCN(Cc3nccs3)C2)C1,,5.01 µM (active)
C[C@H](CN(C)C)C(=O)c1ccccc1C(=O)O,9.39% [at 11.4 µM] (inactive),
CN(C)CC/C=C1\c2ccccc2Sc2ccc(Cl)cc21,,2.51 µM (active)
O=c1ccc(NS(=O)(=O)c2ccccc2)cn1Cc1ccc(Cl)c(Cl)c1,,14.1 µM (active)
Cc1ccc(SCCNC(=O)c2ccc(C)c(S(=O)(=O)Nc3ccccc3C)c2)cc1,,7.94 µM (active)
COc1ccc(CNc2ncnc3ccc(-c4ccoc4)cc23)c(OC)c1,,10 µM (active)
O=c1c(-c2ccccc2)nc2cnc(Oc3cccc(Cl)c3)nc2n1C1CC1,-7.95% (inactive),
COc1ncc2nc(C)c(=O)n(CCC#N)c2n1,6.73% (inactive),
Cc1cnc(CNc2ccnc(-c3ccccc3C(F)(F)F)n2)cn1,-3.39% (inactive),
CC(C)NCCOCCSc1ccc(Cl)cc1,,3.55 µM (active)
NC(=O)c1nnn(Cc2cc(Cl)c(C(=O)c3ccc(Cl)cc3)c(Cl)c2)c1N,-20.8% [at 11.4 µM] (inactive),
N#CCCn1c(=O)c(-c2ccccc2)nc2cnc(Nc3ccccc3)nc21,4.06% (inactive),
N[C@@](CC(=O)O)(Cc1ccccc1)C(=O)O,7.77% [at 11.4 µM] (inactive),
CCOC(=O)N1CCN(C(=O)c2ccc(OC)c(OC)c2)CC1,5.75% (inactive),
O=C(Nc1cc(Sc2ccccn2)cc([N+](=O)[O-])c1)c1ccc([N+](=O)[O-])cc1,-16.7% (inactive),

Compound,"activity, negative = inhibition",AC50
CC(=O)Nc1ccc(S(=O)(=O)NC(CC(=O)NCCCN2CCOCC2)C(C)C)cc1 (stereo unspecified),-17.2% (inactive),
Cc1ccc(-c2nc3c(=O)n(C)c4ccccc4c3o2)cc1,-0.939% (inactive),
Cc1ccc(C2=Nc3ccccc3S[C@@H](c3cccc([N+](=O)[O-])c3)C2)cc1,4.11% [at 11.4 µM] (inactive),
Cc1cc(NC(=O)CCN2C(=O)C3C4CCC(C4)C3C2=O)c(C)cc1Br (stereo unspecified),5.69% (inactive),
COc1ccc(C(NC(=O)c2ccc(-c3ccccc3)cc2)c2ccccc2)cc1 (stereo unspecified),26.6% (inactive),
O=C(O)c1nc(-c2ccccc2)[nH]c1C(=O)O,-20.9% [at 11.4 µM] (inactive),
N#Cc1ccccc1Sc1ccccc1N,-20% (inactive),
N#Cc1ccc(-c2ccc(F)cc2)nc1Oc1ccc(Cl)c(Cl)c1,1.51% (inactive),
Cc1ccc(CS(=O)(=O)CCC(=O)NCCCN2CCCC2)cc1,-24.2% (inactive),
COc1ccccc1N1CCN(CCCCNS(=O)(=O)c2cccc3c(N(C)C)cccc23)CC1,,15.8 µM (active)
c1cncc(-c2cc(-n3ccnc3)ncn2)c1,,15.8 µM (active)
Cc1cc(C)c2[nH]c(=O)c(CN(Cc3ccco3)C(=O)c3cccs3)cc2c1,-0.89% (inactive),
O=C(Nc1cc(Sc2ccccn2)cc([N+](=O)[O-])c1)c1ccc(Cl)cc1,,8.91 µM (active)
O=c1c(-c2ccccc2)nc2cncnc2n1-c1ccccc1,-2.82% (inactive),
CC1=C(C#N)C(Nc2ccc(Cl)cn2)(C(F)(F)F)C(=O)N1 (stereo unspecified),-11.3% (inactive),
CNc1ncncc1-c1ccccc1OC,-8.63% (inactive),
c1ccc(SCCc2ccncc2)cc1,,2.82 µM (active) and 1.26 µM (active)
O=c1nc(N2CCCCCC2)nc(N2CCCCCC2)[nH]1,-8.94% (inactive),
[Cu].[O-]/N=C1/C(=[OH+])Nc2ccccc21.[O-]Nc1c(O)[nH]c2ccccc12,-7.87% [at 11.4 µM] (inactive),
O=C(C1CCN(S(=O)(=O)c2cccc3nsnc23)CC1)N1CCN(c2ccccc2F)CC1,-19.3% (inactive),
CS(=O)(=O)Nc1cccc(-c2nc(N3CCOCC3)c3ccccc3n2)c1,-11.6% (inactive),
Cc1cc(-c2cccs2)nc(-n2cccc2)n1,,14.1 µM (active)

# Reference: PubChem BioAssay AID1851 (National Center for Advancing Translational Sciences (NCATS), 2009)
